# Compounds with a hit are over-represented: about 18% of the library has one in this group of screens.
# TDP1 cell CPT: growth inhibition of DT40 Tdp1-/-;hTDP1 cells with camptothecin (screen for TDP1 inhibitors); chicken DT40 Tdp1-/-;hTDP1 cells + 20 nM CPT, ATP luminescence, 48 h; Potency, µM (doses to about 46.2 µM), for the others: at the top dose activity change, negative = growth inhibition, usual class: inhibitors; 420,000 tested, 12% active; also: potency is read from the fitted curve at half-maximal effect; % is scaled to controls: 0 for no effect and ±100 for the full control effect; nearly all actives have a fitted effect of over 55% in size
#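 Chicken DT40 Tdp1-/- cells stably complemented with human TDP1 were seeded at 400 cells/well in medium containing 20 nM camptothecin, exposed to pin-transferred compounds, and grown at 37 °C for at least 48 hr. Viability was read as ATP luminescence.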
# TGFb SMAD3 inh: inhibitors of TGF-b signaling; HepG2 CAGA-GFP TGF-b/SMAD3 reporter, GFP fluorescence, 18 h; TGF-beta stimulated, 500 pg/mL final; Potency, µM (highest dose often 46.1 µM), for the others: at the top dose activity, negative = inhibition, actives largely listed as inhibitors; 410,000 tested, 1.2% active; AID 588855; also: potency is read from the fitted curve at half-maximal effect; % is scaled to controls: 0 for no effect and ±100 for the full control effect; nearly all actives have a fitted effect of over 65% in size
#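 HEPG2 CAGA-GFP cells (1000/well, DMEM with 1% FBS) were pre-incubated 2 h at 37 degrees C, given compound by pin tool, then stimulated with TGF-beta at 500 pg/mL final for 18 h before per-cell GFP fluorescence imaging.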
# TDP1 inh: blocks human tyrosyl-DNA phosphodiesterase 1 | 350,000 tested, 0.28% active | Potency, µM (highest dose often 130 µM), for the others: at the highest dose activity change, negative = inhibition, actives largely listed as inhibitors | recombinant TDP1, AlphaScreen DNA substrate cleavage | Q9NUW8; also: potency is read from the fitted curve at half-maximal effect; % is scaled to controls: 0 for no effect and ±100 for the full control effect; nearly all actives have a fitted effect of over 40% in size
# Target sequence (Q9NUW8 whole entry, looked up): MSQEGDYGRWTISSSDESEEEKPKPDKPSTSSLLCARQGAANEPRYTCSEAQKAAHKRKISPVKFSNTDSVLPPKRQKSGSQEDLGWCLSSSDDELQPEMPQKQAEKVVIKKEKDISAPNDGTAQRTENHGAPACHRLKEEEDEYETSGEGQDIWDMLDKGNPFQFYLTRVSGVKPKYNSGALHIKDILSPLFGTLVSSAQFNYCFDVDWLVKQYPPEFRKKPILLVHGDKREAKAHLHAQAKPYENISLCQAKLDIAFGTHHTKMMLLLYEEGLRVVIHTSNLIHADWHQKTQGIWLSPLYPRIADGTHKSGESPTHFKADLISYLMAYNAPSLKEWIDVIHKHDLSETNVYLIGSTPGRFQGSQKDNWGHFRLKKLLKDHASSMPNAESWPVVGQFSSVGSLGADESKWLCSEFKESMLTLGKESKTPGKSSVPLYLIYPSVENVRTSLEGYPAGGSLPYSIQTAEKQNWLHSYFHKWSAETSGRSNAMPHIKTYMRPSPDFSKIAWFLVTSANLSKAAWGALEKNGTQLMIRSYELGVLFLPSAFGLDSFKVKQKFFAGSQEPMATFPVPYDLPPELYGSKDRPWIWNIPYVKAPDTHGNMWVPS
#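 Steps: enzyme plus compound, 15 min RT; add biotin/phosphotyrosine-FITC oligonucleotide (15 nM final), react 5 min; add donor/acceptor beads (10 ug/ml final), 10 min; read AlphaScreen. Tdp1 at 1 nM final.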
# HepG2 viability: counter-screen for TGF-b inhibitors: cytotoxicity in HepG2 cells. HepG2 CAGA-GFP viability, ATP luminescence, 18 h. Potency, µM (titrated, usually from 46.1 µM), for the others: at the top dose activity change, negative = cytotoxicity, actives largely listed as cytotoxic. 410,000 tested, 0.76% active; also: potency is read from the fitted curve at half-maximal effect
#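 CellTiter-Glo luminescence gave cytotoxicity after 18 hours at 37 degrees C. The cells were HepG2 CAGA-GFP in 1% FBS DMEM, stimulated with 500 pg/mL TGF-beta after compound addition. %Activity was normalised to no-cell wells (complete cell-killing) and DMSO (no toxicity), and curves were fitted and classified.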
# IL-1B inflam inh: inhibitors of inflammasome signaling (IL-1 beta secretion); THP-1 LPS/ATP IL-1B secretion, AlphaLISA, 16 h; hits give low values; activity change, % at 57.5 µM; 360,000 tested, 4.7% active; AID 743279; in the data active = activity change below about -50%; inconclusive = mostly about -30% to -49%; also: % is scaled to controls: 0 for no effect and ±100 for the full control effect
#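 Secreted IL-1B measured by AlphaLISA bead assay after 16 h compound exposure of THP-1 cells; compounds (final up to 57.5 uM) added 1 h before LPS (250 ng/mL) and ATP (1.25 mM) stimulation; lower signal means less secretion.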
# DT40 TDP1 no CPT: qHTS for Inhibitors of human tyrosyl-DNA phosphodiesterase 1 (TDP1): qHTS in cells in absence of CPT | DT40 Tdp1-/- hTDP1 cells, no CPT, ATP luminescence, 48 h | Potency, µM (top dose mostly 46.2 µM), for the others: at the highest dose activity change, negative = growth inhibition, most hits filed as inhibitors | 420,000 tested, 15% active | AID 686978, 2013; also: potency is read from the fitted curve at half-maximal effect; % is scaled to controls: 0 for no effect and ±100 for the full control effect; nearly all actives have a fitted effect of over 55% in size
#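 Growth kinetics read by CellTiter-Glo luminescence after ≥48 hr at 37 °C. Cells: DT40 Tdp1-/- stably carrying human TDP1, 400 per well, compound exposure in the absence of CPT (DMSO vehicle).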
# An asterisk follows results filed as active; ? = inconclusive; . = no result given; [ ] = dose if it differs, or a comment. Unless noted, calls follow the shape of the dose curve; as a rule, active = well fitted curve in the direction sought with a large enough effect; inconclusive = small, poorly fitted or top-dose-only effect, or another doubt; inactive = no such curve, though single readings can be large; an effect the other way counts as inactive or inconclusive.
SMILES,TDP1 cell CPT,TGFb SMAD3 inh,TDP1 inh,HepG2 viability,IL-1B inflam inh,DT40 TDP1 no CPT
COc1cc(OC)cc(C(=O)OCC(=O)NCCCc2ccccc2)c1,-14%,1%,.,1%,6,3%
CCNC(=O)C1(C)CCCN1C(=O)c1c(F)cccc1F (configuration not stated),-30%,-1%,.,-1%,0,-13%
CCOc1ccc(N2C(=O)c3[nH]nc(-c4ccc(OC)cc4)c3C2c2cccs2)cc1 (configuration not stated),23µM*,?,10%,-28%,.,26µM*
O=S(=O)(c1ccc(F)cc1)N1CCN(CC(O)COCC2CCCO2)CC1 (configuration not stated),-16%,-3%,1%,10%,-10,1%
CC(=O)c1cc(-c2ccccc2)n(CC(=O)Nc2ccc(C)c(C)c2)c1C,?,-12%,-6%,-2%,-9,12µM*
NC(=O)c1c(NC(NC(=O)c2ccco2)C(=O)c2ccc(Cl)cc2)sc2c1CCCC2 (configuration not stated),?,16µM*,12%,-41%,?,?
CC1(C)CC(CCNS(=O)(=O)c2ccccc2)(c2ccccc2)CCO1 (configuration not stated),?,-24%,5%,10%,-12,?
OCCC1CN(Cc2cnc(-c3ccc(Cl)cc3)nc2)CCN1C1CCCCC1 (configuration not stated),?,?,0%,-31%,.,21µM*
Cc1ccc2c(c1)c1c3n2CCN(C=O)C3CCC1 (configuration not stated),-9%,-16%,.,-26%,-5,-5%
Clc1nssc1=Nc1nncs1,5.8µM*,-6%,-5%,1%,-73*,7.3µM*
CNc1ncncc1-c1c(C)noc1C,?,.,.,.,.,25%
CC1CCCN(c2c3c(nc4ccccc24)CCCC3)C1 (configuration not stated),?,0%,.,-3%,-89*,?
CCc1ccccc1NC(=O)c1ccc(-n2c(C)ccc2C)cc1,?,-6%,0%,-8%,-83*,?
CCn1c(C)nc2cc(S(N)(=O)=O)ccc21,?,2%,3%,4%,18,23µM*
CN(c1ccccc1)S(=O)(=O)c1cccc(NC(=O)CN2CCc3ccccc3C2)c1,0%,2%,8%,6%,19,?
COc1ccccc1N1CCN(C(=O)Cn2ncc3c(=O)oc4ccccc4c32)CC1,-12%,?,7%,-37%,.,?
CCOC(=O)c1ccc(NC(=O)C2CC2)cc1,8.2µM*,35%,5%,2%,0,6.5µM*
CCN(Cc1ccncc1)Cc1ccc2c(c1)CN(C(=O)c1ccccc1)CCO2,6%[9.04 µM],.,.,.,.,-15%
CCCCCC(=O)N1C[C@H](n2cc(C3CC3)nn2)[C@@H](O)C[C@@H]1c1ccc(Cl)cc1,?,-18%,.,-16%,-8,13µM*
COc1ccc(-c2cnc3c(NC(C)=O)cc(-c4cccc(C(=O)N(C)C)c4)cn23)cc1OC,21µM*,22%,.,-8%,-18,13µM*
COc1ccc(C(=O)N2CCC(c3ccncc3)CC2)cc1OC,-26%,-16%,1%,-2%,.,-8%
COc1ccc(N2CCN(C(CNC(=O)c3ccc(OC)c(OC)c3)c3cccnc3)CC2)cc1 (configuration not stated),-17%,3%,-3%,-34%,.,?
